Screening results (PubChem)
KB-V1 MDR tox = kills drug-selected multidrug resistant KB-V1 cells; Potency, µM (top dose mostly 46.1 µM), hits mostly cytotoxic; AID 1347076; hit rate 3.4% among 400,000; KB-V1 MDR cells viability, CellTiter-Glo, 72 h; also: % is scaled to controls: 0 for no effect and ±100 for the full control effect; nearly all actives have a fitted effect of over 60% in size
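Readout: CellTiter-Glo luminescence, 10 min after addition. Cells: KB-V1 MDR subline, 72 h at 37 degrees C with compound. Analysis: corrected, normalized data fitted to concentration-effect curves.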
KB-3-1 cytotox = KB-3-1 parental cell cytotoxicity; hit rate 1.4% among 400,000; KB-3-1 viability, CellTiter-Glo ATP luminescence, 72 h; Potency, µM (doses to about 46.1 µM), usual class: cytotoxic; AID 1347075; also: % is scaled to controls: 0 for no effect and ±100 for the full control effect; nearly all actives have a fitted effect of over 60% in size
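KB-3-1 cells, DMEM (no phenol red) + 10% FBS; compound by pin transfer, 72 h, 37 °C. Readout: CellTiter-Glo luminescence after 10 min. Data normalized, curve-fitted.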
HT1080 IDH1KD tx = HT-1080 IDH1 knockdown cell toxicity (counter line) | hit rate 2% among 360,000 | Potency, µM (highest dose often 46.1 µM), for the others: top-dose activity, negative = toxicity, hits mostly cytotoxic | HT-1080 IDH1 knockdown viability, ATP luminescence, 48 h | AID 686971;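 also: 0% = DMSO wells and -100% = cell-free medium wells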
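Using the IDH1-knockdown HT-1080 line run in the same batch and compound series as the NT line, viability after 48 h at 37 °C was determined by CellTiter-Glo luminescence and expressed as % activity.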
HT1080-NT tox = kills 2HG-producing HT-1080-NT fibrosarcoma cells | Potency, µM (titrated, usually from 46.1 µM), for the others: at the highest dose activity, negative = less viability, hits mostly cytotoxic | AID 686970 | HT-1080-NT fibrosarcoma viability, CellTiter-Glo ATP luminescence, 48 h | hit rate 1.6% among 360,000;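 also: NT is the 2HG producing partner of a matched IDH1 knockdown line; 0% = DMSO-treated cells and -100% = media-only wells without cells; nearly all actives have a fitted effect of over 55% in size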
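750 cells/well, RPMI + 5% FBS; 2 h settle, compound pin-transfer, 48 h at 37 degrees C. CellTiter-Glo 10 min RT, luminescence. Normalized to DMSO and media-only wells.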
MCF10A rerep = inducers of DNA re-replication in MCF 10A breast cells | MCF 10A DNA re-replication, Hoechst nuclear intensity, 48 h | Potency, µM (series often up to 46.1 µM), without a hit: at the top dose activity, positive = re-replication, usual class: activators | hit rate 2.9% among 350,000; also: % of control where 0% means no effect; nearly all actives have a fitted effect of over 50% in size
SW480 rereplic = inducers of DNA re-replication in SW480 colon cancer cells | SW480 DNA re-replication, Hoechst DNA content imaging, 48 h | Potency, µM (highest dose often 46.1 µM), inactives show top-dose re-replication activation, actives largely listed as activators | AID 624297 | hit rate 1.8% among 340,000; also: % of control where 0% means no effect; nearly all actives have a fitted effect of over 55% in size
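Image-based read-out: total Hoechst fluorescence of nuclei (405 nm excitation, 500-530 nm emission), with hits raising the fraction of high-intensity nuclei. SW480 colon cells incubated 48 hr with compounds at 37 C.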
Starred values were filed as active, the others as inactive; [ ] = remark or other dose. This is a sample that favours compounds with a hit; in the whole collection about 8% have one here. Calls follow the shape of the dose curve; as a rule, active = well fitted curve in the direction sought with a large enough effect; inconclusive = small, poorly fitted or top-dose-only effect, or another doubt; inactive = no such curve, though single readings can be large; an effect the other way counts as inactive or inconclusive. Potency is read from the fitted curve at half-maximal effect.

For CN(C)c1ccc(/C=C/c2nc(-c3ccccc3O)n(-c3ccccc3)n2)cc1 the results were KB-V1 MDR tox inactive and KB-3-1 cytotox inactive.
For CC(C)C(=O)N1CCN(c2nc(-c3ccc(Cl)cc3)cs2)CC1 the results were KB-V1 MDR tox inactive, KB-3-1 cytotox inactive, HT1080 IDH1KD tx inconclusive, HT1080-NT tox -2%, MCF10A rerep inconclusive and SW480 rereplic inconclusive.
For COc1ccc(C(CNC(=O)c2cccc(NC(=O)c3cccs3)c2)N2CCCC2)cc1 (centres undefined) the results were KB-V1 MDR tox 21µM*, KB-3-1 cytotox inactive, HT1080 IDH1KD tx -9%, HT1080-NT tox -5%, MCF10A rerep 4% and SW480 rereplic -5%.
Screening O=C(COC(=O)c1nc(Cl)c(Cl)c(Cl)c1Cl)NCc1ccccc1 returned KB-V1 MDR tox inactive, KB-3-1 cytotox inactive, HT1080 IDH1KD tx inconclusive, HT1080-NT tox -25%, MCF10A rerep inconclusive and SW480 rereplic 16µM*.
For Cc1cc(C(=O)N2CCC(C(N)=O)CC2)c(C)o1 the results were KB-V1 MDR tox inactive, KB-3-1 cytotox inactive, HT1080 IDH1KD tx 1%, HT1080-NT tox -4%[9.24 µM], MCF10A rerep 10% and SW480 rereplic 16µM*.
`CCC(=O)N1CCc2cc(S(=O)(=O)CCC(=O)NCc3ccco3)ccc21` gave KB-V1 MDR tox inactive, KB-3-1 cytotox inconclusive, HT1080 IDH1KD tx inconclusive, HT1080-NT tox -24%, MCF10A rerep 8.2µM* and SW480 rereplic inconclusive.
`COc1ccc(OC)c(C(=O)c2coc3ccc(OC(C)=O)cc23)c1` gave KB-V1 MDR tox inactive, KB-3-1 cytotox inactive, HT1080 IDH1KD tx inconclusive, HT1080-NT tox -20%, MCF10A rerep 21µM* and SW480 rereplic inconclusive.
NC1=NC(=Nc2ccc(Cl)cc2)c2ccccc21 was read as KB-V1 MDR tox inactive, KB-3-1 cytotox inactive, HT1080 IDH1KD tx inconclusive, HT1080-NT tox -29%, MCF10A rerep inconclusive and SW480 rereplic -9%.
For Nc1ccc(C(=O)C(=O)c2ccc(N)cc2)cc1 the results were KB-V1 MDR tox inactive, KB-3-1 cytotox inactive, HT1080 IDH1KD tx 0%, HT1080-NT tox -4%, MCF10A rerep -1% and SW480 rereplic 0%.
COc1ccc(NC(=O)c2ccc3c(SCC(=O)O)c4c(nc3c2)CCCC4)c(OC)c1 was read as KB-V1 MDR tox inconclusive, KB-3-1 cytotox inconclusive, HT1080 IDH1KD tx -1%, HT1080-NT tox 6%, MCF10A rerep inconclusive and SW480 rereplic inconclusive.
For Cc1ccc(-n2c(CCC(=O)O)ccc2-c2cccs2)cc1Cl the results were KB-V1 MDR tox inconclusive and KB-3-1 cytotox inactive.
Screening CSc1cccc(NC(=O)C(=O)NCc2ccccc2)c1 returned KB-V1 MDR tox inactive, KB-3-1 cytotox inactive, HT1080 IDH1KD tx -1%, HT1080-NT tox -25%, MCF10A rerep -1% and SW480 rereplic -8%.
`CCN(C(=O)COC(=O)c1ccco1)c1cccc2ccccc12` gave KB-V1 MDR tox inactive, KB-3-1 cytotox inactive, HT1080 IDH1KD tx 18%, HT1080-NT tox 6%, MCF10A rerep 0% and SW480 rereplic 0%.
For Oc1ccc(/C=N/Nc2ccc(C(F)(F)F)cn2)cc1 the results were KB-V1 MDR tox inactive, KB-3-1 cytotox inconclusive, HT1080 IDH1KD tx inconclusive, HT1080-NT tox inconclusive, MCF10A rerep -1% and SW480 rereplic 9.2µM*.
For CN(Cc1ccccc1)Cc1c(O)ccc2ccccc12 the results were KB-V1 MDR tox inactive, KB-3-1 cytotox inactive, HT1080 IDH1KD tx 4%, HT1080-NT tox 3%, MCF10A rerep 2% and SW480 rereplic 0%.
`Cc1cc(C(=O)OCC(=O)NC2CCCCC2)c(C)o1` gave KB-V1 MDR tox inactive, KB-3-1 cytotox inactive, HT1080 IDH1KD tx 9%, HT1080-NT tox 11%, MCF10A rerep 0% and SW480 rereplic -2%.
CCc1nc2ccc(C(=O)N(C)Cc3ccco3)cn2c1N(C)Cc1ccc(OC)cc1 was read as KB-V1 MDR tox inactive, KB-3-1 cytotox inactive, HT1080 IDH1KD tx -8% and HT1080-NT tox -2%.
Screening COC(=O)[C@@H](Cc1ccccc1)NC(=O)NCCc1c[nH]c2ccccc12 returned KB-V1 MDR tox inactive, KB-3-1 cytotox inactive, HT1080 IDH1KD tx inconclusive, HT1080-NT tox -27%, MCF10A rerep 13% and SW480 rereplic 1%.
Cc1ccc(C(=O)Nc2cccc(Oc3ccccc3)c2)o1 was read as KB-V1 MDR tox inconclusive, KB-3-1 cytotox inactive, HT1080 IDH1KD tx -12%, HT1080-NT tox 2%, MCF10A rerep inconclusive and SW480 rereplic 1%.
O=C(/C=C/Nc1ccccc1Oc1ccccc1)c1ccco1 was read as KB-V1 MDR tox inconclusive, KB-3-1 cytotox inactive, HT1080 IDH1KD tx -10%, HT1080-NT tox -1%, MCF10A rerep 15µM* and SW480 rereplic -7%.
Cc1cccc(C)c1NC(=O)C(c1ccncc1)n1c(=O)c(-c2cc3ccccc3[nH]2)nc2ccccc21 (centres undefined) was read as KB-V1 MDR tox inconclusive, KB-3-1 cytotox inconclusive, HT1080 IDH1KD tx 18µM* and HT1080-NT tox 21µM*.
`c1ccc2c(c1)OCC(CNCC1COc3ccccc3O1)O2` (centres undefined) gave KB-V1 MDR tox inconclusive, KB-3-1 cytotox inactive, HT1080 IDH1KD tx -1%, HT1080-NT tox -7%, MCF10A rerep -11% and SW480 rereplic -1%.
`COc1ccc(CCNC(=O)COc2ccc(S(=O)(=O)NC3CCCCC3)cc2Cl)cc1OC` gave KB-V1 MDR tox 10µM*, KB-3-1 cytotox inconclusive, HT1080 IDH1KD tx -19%, HT1080-NT tox -16%, MCF10A rerep 0% and SW480 rereplic 15%.
O=C(O)CCCCCN1C(=O)/C(=C/c2cn(-c3ccccc3)nc2-c2cccs2)SC1=S was read as KB-V1 MDR tox inactive, KB-3-1 cytotox inactive, HT1080 IDH1KD tx inconclusive, HT1080-NT tox inconclusive, MCF10A rerep 26% and SW480 rereplic inconclusive.
CCn1cc(C(=O)NCc2ccccc2)c(=O)c2cc(F)c(N3CCN(C(=O)c4ccco4)CC3)cc21 was read as KB-V1 MDR tox inconclusive, KB-3-1 cytotox inconclusive, HT1080 IDH1KD tx inconclusive, HT1080-NT tox 21µM*, MCF10A rerep inconclusive and SW480 rereplic -6%.
`Cc1ccc(-c2cc(-c3ccccc3Cl)[nH]n2)c(O)c1` gave KB-V1 MDR tox inactive, KB-3-1 cytotox inactive, HT1080 IDH1KD tx 11µM*, HT1080-NT tox inconclusive, MCF10A rerep 6% and SW480 rereplic 16%.
Screening COc1cc(/C=C2/C(=O)c3cccc([N+](=O)[O-])c3C2=O)c(Br)cc1O returned KB-V1 MDR tox inactive, KB-3-1 cytotox inactive, HT1080 IDH1KD tx 18µM*, HT1080-NT tox inconclusive, MCF10A rerep inconclusive and SW480 rereplic inconclusive.
